An excerpt weighted towards active compounds, which were near 4.8% of everything screened.
ssDAF-12 act = S. stercoralis DAF-12 nuclear receptor activators, primary screen, cell-based, luminescence, HEK293, GRIP1 co-expression, lit1-tk-luc; Nuclear hormone receptor DAF-12 (Strongyloides stercoralis); HEK293 ssDAF-12/GRIP1 lit1-tk-luc reporter; % of 3 µM dafachronic acid response; activation, % at 6.8 µM; actives 1% (n = 370,000);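 active means activation above the mean over all tested compounds plus 3 SD, cut at about 0.9% in these data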
SMARCA2 act = SMARCA2 (BRM) function activators, primary screen, cell-based, luminescence, high throughput. actives 1% (n = 370,000). MG213 cells, MMTV-luciferase reporter, dexamethasone, overnight. activation, % at 9.1 µM; in the data active means activation above about 7.8%
DAX1 inh-1 = DAX1 (NR0B1) inhibitors, primary screen, cell-based, HEK293, Gal4-DAX1, luciferase luminescence; inhibition, % at 6.75 µM; Nuclear receptor subfamily 0 group B member 1 (Homo sapiens), P51843; actives 0.99% (n = 340,000); HEK293 Gal4-DAX1 luciferase reporter;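 active means inhibition above the mean over all tested compounds plus 3 SD, cut at about 4.2% in these data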;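 further: inhibition shows as a rise in luminescence from relieved DAX1 repression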
DAX1 inh-2 = DAX1 (NR0B1) inhibitors on StAR promoter, primary screen, cell-based, luminescence, SF-1 (NR5A1), full-length DAX-1; actives 1.1% (n = 370,000); HEK293T StAR-luciferase reporter, SF-1/DAX-1 repression relief; inhibition, % at 6.8 µM;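 active means inhibition above the mean over all tested compounds plus 3 SD, cut at about 3.6% in these data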;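 further: higher inhibition means more luminescence from relief of DAX-1 repression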
hcDAF12 agonist = H. contortus DAF-12 nuclear receptor activators, primary screen, cell-based, luminescence, HEK293, lit1-tk-luc reporter | HEK293 hcDAF-12 lit1-tk-luc reporter; 0% DMSO, 100% Δ7-dafachronic acid | activation, % at 6.8 µM | actives 1.4% (n = 370,000) | AID 652067, 2013;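 active means activation above the mean of all tested compounds plus 3 SD, cut at about 5.5% in these data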
hgDAF-12 ag = H. glycines DAF-12 receptor agonists, primary screen, cell-based, luminescence, HEK293, GAL4 fusion, UAS-luciferase; HEK293 GAL4-hgDAF12 UAS-luciferase reporter, agonist luminescence; normalized to butyrate control; activation, % at 6.8 µM; Nuclear hormone receptor DAF-12 (Heterodera glycines), GAL4 fusion; actives 1.8% (n = 370,000);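 active means activation above a cutoff set at the mean of all screened compounds plus 3 SD, cut at about 10% in these data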
LXRb hcDAF ctr = LXR agonists, Gal4 luciferase reporter, confirmation, counter-screen for hcDAF-12 agonist project, cell-based, luminescence, HEK293, H. contortus campaign; shares compounds with hcDAF12 agonist; HEK293 Gal4-LXR tk-luc reporter, 24 h; normalized: DMSO 0%, positive control 100%; AID 743027, 2013; activation, % at 6.8 µM; 3,400 tested, under 10 active;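 active means mean percent activation of the reporter above a cutoff set as the average over tested compounds plus their standard deviation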
Target sequence (P55055 whole entry, looked up, the tested form may be a part): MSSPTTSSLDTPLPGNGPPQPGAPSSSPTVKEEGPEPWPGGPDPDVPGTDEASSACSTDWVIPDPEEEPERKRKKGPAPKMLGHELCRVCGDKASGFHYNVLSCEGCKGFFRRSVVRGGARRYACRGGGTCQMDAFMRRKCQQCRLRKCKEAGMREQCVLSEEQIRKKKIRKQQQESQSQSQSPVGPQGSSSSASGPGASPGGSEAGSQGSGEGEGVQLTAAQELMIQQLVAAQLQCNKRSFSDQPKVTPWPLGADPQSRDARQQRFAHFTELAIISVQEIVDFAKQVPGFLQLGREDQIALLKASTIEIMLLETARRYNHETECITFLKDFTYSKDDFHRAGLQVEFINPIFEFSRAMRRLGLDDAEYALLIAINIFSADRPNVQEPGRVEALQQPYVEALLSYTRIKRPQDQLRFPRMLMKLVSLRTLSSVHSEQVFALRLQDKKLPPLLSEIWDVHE
hcDAF12 ag = H. contortus DAF-12 receptor agonists, confirmation, cell-based, luminescence, HEK293, lit1-tk-luc, triplicate | AID 743032, 2013 | HEK293 hcDAF-12 lit1-tk-luc reporter; % of Δ7-dafachronic acid response | shares compounds with hcDAF12 agonist | activation, % at 6.8 µM | actives 61% (n = 3,400);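 active means mean activation across triplicate tests above the threshold derived from the earlier primary screen, cut at about 5.5% in these data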
hgDAF12 ag = H. glycines DAF-12 receptor agonists, confirmation, cell-based, luminescence, HEK293, GAL4-LBD fusion | shares compounds with hgDAF-12 ag | HEK293 GAL4-hgDAF12 luciferase reporter, agonist mode; percent of butyrate response | activation, % at 6.8 µM | actives 80% (n = 3,300) | AID 743050, 2013;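 active means mean activation over triplicate wells above the hit cutoff derived from the earlier primary screen, cut at about 11% in these data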
LXRb DAF12 ctr = LXR agonists, Gal4 luciferase reporter, confirmation, counter-screen for hgDAF-12 agonist project, cell-based, luminescence, HEK293, H. glycines campaign; shares compounds with hgDAF-12 ag; 24 h; activation, % at 6.8 µM; 3,300 tested, under 10 active;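 active means mean activation of the triplicate above a set limit carried over from the primary screen, none filed active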
Numbers stand for hits; 0 = inactive; - = no result given; ! = not active in a repeat.

SMILES	ssDAF-12 act	SMARCA2 act	DAX1 inh-1	DAX1 inh-2	hcDAF12 agonist	hgDAF-12 ag	LXRb hcDAF ctr	hcDAF12 ag	hgDAF12 ag	LXRb DAF12 ctr
Cn1c(NC(=O)CCc2ccccc2)cc(=O)n(C)c1=O	1.6	0	0	4.1	9.4	14	0	7.5	13	0
C[C@@H]1ON(C)[C@H]2C[C@H]3c4[nH]c5cccc(-c6cccc(F)c6)c5c4CCN3C(=O)[C@@H]12	0	0	-	0	0	0	-	-	-	-
COc1cccc(-n2ccnc2SCC(=O)N2CCc3ccccc32)c1	0	0	0	0	0	0	-	-	-	-
COc1ccc(C(=O)N2CCC(Oc3cccnc3)CC2)c(OC)c1	0	0	-	0	0	0	-	-	-	-
O=C(c1c(F)cccc1F)N1CCC(n2nnc3cc(C(F)(F)F)ccc32)CC1	0	0	0	0	0	0	-	-	-	-
C[n+]1c2cc(N)ccc2cc2ccc(N)cc21	0	0	0	0	6.6	13!	0	11	0	0
C[C@H](O)[C@@H]1CN2CCc3c([nH]c4c(-c5ccccc5)cccc34)[C@@H]2C[C@@H]1N(C)C(=S)NCCc1ccccc1	0	0	-	0	0	0	-	-	-	-
COc1ccccc1CCn1cnc(-c2ccccc2F)c1CC(C)C	0	0	-	0	0	0	-	-	-	-
Cc1cccc(OCC(=O)Nc2cccc(O)c2)c1	0	0	0	0	0	0	-	-	-	-
NNC(=O)c1cccc(COc2ccccc2Br)c1	1.2	0	0	0	7.2	15.9	0	6.5	15.1	0
CCOc1ncccc1C(=O)Nc1nc(SC)ns1	0	0	0	0	6.9	14	0	6.1	11	0
Brc1c(-c2ccccc2)nc2n1Cc1ccccc1-2	1.8	0	0	0	11	16	0	11	18	0
Brc1ccc(Nc2nc(-c3cccnc3)cs2)cc1	0	0	0	0	8.0	23	0	11	13	0
Cc1cc(O)c(NC(=O)c2cccc([N+](=O)[O-])c2)cc1C	2.5	0	0	0	7.0	17	0	9.2	11	0
Cc1cc(C)c(C#N)c(SCc2nc3ccccc3[nH]2)n1	3.6	0	4.8	0	18	15	0	11	12	0
COc1cc2cnc(-c3ccccc3)c(-c3cc(OC)c(OC)c(OC)c3)c2cc1OC	0	0	0	0	0	0	-	-	-	-
O=C(O)c1cc(/C=C/c2ccc(N3CCOCC3)c([N+](=O)[O-])c2)nc2ccccc12	0	0	0	0	0	0	-	-	-	-
CCC[C@H]1[C@@H](OC(=O)N2CCOCC2)CC[C@@]23CCCN2C(=O)CCC[C@@H]13	0	-	-	-	0	0	-	-	-	-
CC(=O)Nc1nc2c(F)cccc2s1	0	0	0	0	0	0	-	-	-	-
Cc1ccc(-c2onc3ccc(C(=O)O)cc23)cc1	1.0	0	0	0	9.4	19	0	8.7	23	0
COc1ccc(OCC(=O)Nc2ccc3c(c2)nc2n3CCSC2)cc1	0	0	0	0	0	0	-	-	-	-
O=[N+]([O-])c1cccc(-c2csc(Nc3ccccc3)n2)c1	0.9	0	0	0	6.8	14	0	8.0	17	0
CC(=O)c1cc2c(C)c(C(=O)c3ccccc3)oc2cc1O	1.7	0	0	4.0	7.5	26	0	5.8	21	0
CCCCc1c(-c2ccccc2OC)ncn1Cc1ccc(C)cc1	0	0	-	0	0	0	-	-	-	-
O=C(CSc1nnc(-c2cccnc2)n1Cc1ccco1)Nc1ccc(Cl)c(Cl)c1	0	0	-	0	0	0	-	-	-	-
SMILES	ssDAF-12 act	SMARCA2 act	DAX1 inh-1	DAX1 inh-2	hcDAF12 agonist	hgDAF-12 ag	LXRb hcDAF ctr	hcDAF12 ag	hgDAF12 ag	LXRb DAF12 ctr
COc1cccc(NC(=O)c2ccc3c(c2)OCO3)c1	2.8	0	0	0	7.1	13.9	0	8.2	17.0	0
CC(=Nc1ccccc1)c1sc2ccccc2c1O	2.1	0	0	0	20	17	0	11	26	0
O=C(Nc1ccc2c(c1)CCC2)c1cc2ccccc2o1	1.6	0	0	0	7.9	16.9	0	0	21.6	0
N#CC1(NC(=O)CSc2nc3ccccc3s2)CCCCC1	0	0	0	0	0	0	-	-	-	-
CCC(NC(=O)CCCN1C(=O)COc2ccc(C)cc21)c1ccccc1 (stereo unspecified)	0	0	-	0	0	0	-	-	-	-
CC1=NN(c2ccccc2)C(=O)C1N=Nc1cccc(O)c1 (stereo unspecified)	1.6	0	0	0	17.9	14.2	0	12.8	19.0	0
CCC[C@H]1[C@@H](OC(=O)NCc2ccc(Cl)c(Cl)c2)CC[C@@]23CCCN2C(=O)CCC[C@@H]13	0	-	-	-	0	0	-	-	-	-
CCOc1ccc(NC(=O)c2nsc(Cl)c2Cl)cc1	0.9	0	0	4.4	7.2	18.2	0	6.6	17.9	0
O=C(COC(=O)c1ccccc1Br)NCC1CCCO1 (stereo unspecified)	0	0	0	0	0	0	-	-	-	-
COCCN1Cc2c(sc(C)c2C)N(C(=O)c2ccccc2)C1	1.7	0	0	0	9.2	14.2	0	0	0	0
Cc1cc(C(=O)Nc2ccc3ccccc3c2)oc1C	0	0	0	0	7.3	19	0	6.9	19	0

Compound activity (PubChem BioAssay)
